# Data: ChEMBL document CHEMBL3988442, “University of Dundee, Small-Polar-MMV Screening Library” (2021)
# The campaign covered roughly 48,000 compounds. About 13,000 (27%) showed an effect of 50% or more. The list shows a part of the results.
# Test system: Wolbachia pipientis
# Assay: Anti-Wolbachia Cell-Based Screen
# Format: functional
# Parameters: scale not given: in the data most compounds retested in dose-response had high values
# Details: 5 µM
row,SMILES,Percent Effect [%]
1,Cc1nnc(C(C)NCC2(c3c(F)cccc3F)CCCC2)o1 (centres undefined),5.955
2,CC(NC(=O)c1cc(Br)c2c(c1)OCCO2)C(N)=O (centres undefined),-7.344
3,Cc1ccccc1C(=O)N1C[C@@H]2COC[C@]2(COCc2cccnc2)C1.O=C(O)C(F)(F)F,-1.339
4,CN1C(=O)[C@H]2CC[C@@H]1CN(C(=O)Nc1ccccc1C(F)(F)F)C2,-23.74
5,CCN(CC)C(=O)[C@@H]1C[C@@H](NC(=O)c2cccc(N(C)C)c2)CN1C,-6.856
6,CO[C@H]1CCN(S(=O)(=O)c2cccs2)[C@H]1Cc1cccnc1.O=C(O)C(F)(F)F,-2.032
7,COCCN1C(=O)CC[C@]12CC[C@@H](NCc1cccc(C)n1)CC2.O=C(O)C(F)(F)F,-11.86
8,Cn1nnnc1SCc1cc2c(cc1Cl)OCO2,119.1
9,COCCCN(C)Cc1nc2c(cnn2C)c(=O)[nH]1,-7.298
10,CCOCC(=O)N(Cc1ccco1)c1ccc(OC)c(F)c1,-17.42
11,O=C(CSc1nncs1)N1CCN(Cc2ccc(Cl)cc2)CC1,-10.59
12,Cc1nc(C2CCCN2C(=O)COCCOc2ccccc2)no1 (centres undefined),-5.15
13,Cc1noc([C@H]2C[C@@H]3CCN(C(=O)c4cccn4C)C[C@H]3O2)n1,59.05
14,CCNc1nc(-c2cccnc2)c(-c2ccnc(NS(C)(=O)=O)n2)s1,73.47
15,Cc1nc(C)n(CC2CCCN(CCCS(=O)(=O)N(C)C)C2)n1 (centres undefined),-11.1
16,O=c1[nH][nH]cc1-c1ccnc(NCCc2cccc(O)c2)n1,135
17,CCOc1ncccc1NC(=O)NC1CCN(c2ncccn2)CC1,128.6
18,Cn1cnc(S(=O)(=O)N2CCCn3cnc(CN4CCCC4)c3C2)c1,1.863
19,COCCN1CC(O)CN(C(=O)c2ccc(SC)cc2)CC1=O (centres undefined),110.7
20,O=C(COc1cccc(Br)c1)N1CCOCC1c1ncon1 (centres undefined),-1.613

row,SMILES,Percent Effect [%]
1,CC(c1cccc(Cl)c1)N(C)CCS(=O)(=O)CCC(N)=O (centres undefined),6.991
2,CCCN(Cc1nccn1C)C(=O)c1cc(C)nc(C)n1,-2.808
3,Cc1nn(C)c(C)c1C1CCCN1C(=O)c1ccc(Cl)o1 (centres undefined),-7.187
4,OC1CCN(CCNc2ncc3c(n2)CCN3c2ccccc2)CC1,0.6072
5,CCOCC1CN(C(=O)N(C)C)Cc2nnn(CC3CC3)c21 (centres undefined),-7.85
6,CCc1ccc2c(C3CN(C(C)=O)C3)ncn2c1,-3.623
7,CC(NC(=O)Nc1nccs1)c1ccncc1 (centres undefined),-0.7222
8,CN(C)CC1(O)CCN(Cc2cnc3c(-c4ccccc4)cnn3c2)C1 (centres undefined),-5.196
9,Cc1nc2c(c(NCCNC(=O)C(C)C)n1)Cc1ccccc1OC2,89.1
10,Cc1ccc(Oc2nccnc2C2CCN(C(=O)C(C)(C)N)CC2)cc1,108.2
11,Cc1nc2ccccc2nc1CN1CCCC1c1c(C)nn(C)c1C (centres undefined),2.386
12,CC(C)c1noc(CCCC(=O)N2CCN(C)CC2c2ccccc2)n1 (centres undefined),5.23
13,O=C(O)C(c1ccc2c(c1)OCCO2)N1CCCC1 (centres undefined),10.75
14,CC1CN(C)c2ccccc2CN1C(=O)c1ccncc1 (centres undefined),-3.17
15,Cc1ccc(CC(=O)N2CCc3nnc(N(C)C)cc3C2)cn1,-3.136
16,COc1ccc(CNC2CCc3ncnn3C2)cc1OCCCC#N (centres undefined),100.9
17,CC(=O)NCCC1CCCCN1S(=O)(=O)c1cccc(Cl)c1 (centres undefined),153.7
18,CC(=O)NCC(=O)N1CCC(c2cncc(Oc3cccnc3)n2)CC1,94.92
19,CC(C)COC(C)C(=O)NCc1ccc(-n2cncn2)nc1 (centres undefined),-8.308
